# Shown are actives, neighbours in structure and some others; about 1.4% of the full set was active somewhere.
# Vaccinia Venus: inhibitors of vaccinia virus (Venus reporter); AID 720580; Vaccinia virus Venus reporter expression, fluorescence; 330,000 compounds, 0.46% hits; Potency, µM (top dose mostly 36.5 µM), without a hit: at the highest dose activity change, negative = inhibition, actives largely listed as inhibitors; calls by dose curve; tested in A549 cells; note: % is set by controls: 0 for no effect and ±100 for the full control effect; nearly all actives have a fitted effect of over 30% in size
# AmpC inh detg: inhibitors of E. coli AmpC beta-lactamase with detergent. P00811. AmpC hydrolysis of nitrocefin, absorbance 480 nm, 0.01% Triton. Potency, µM (doses to about 114 µM), without a hit: top-dose activity change, negative = inhibition, actives largely listed as inhibitors. 370,000 compounds, 0.041% hits. AID 485294;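 note: 0% = no-compound wells and -100% = no-enzyme wells; nearly all actives have a fitted effect of over 25% in size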
# Target sequence (P00811 whole entry, looked up): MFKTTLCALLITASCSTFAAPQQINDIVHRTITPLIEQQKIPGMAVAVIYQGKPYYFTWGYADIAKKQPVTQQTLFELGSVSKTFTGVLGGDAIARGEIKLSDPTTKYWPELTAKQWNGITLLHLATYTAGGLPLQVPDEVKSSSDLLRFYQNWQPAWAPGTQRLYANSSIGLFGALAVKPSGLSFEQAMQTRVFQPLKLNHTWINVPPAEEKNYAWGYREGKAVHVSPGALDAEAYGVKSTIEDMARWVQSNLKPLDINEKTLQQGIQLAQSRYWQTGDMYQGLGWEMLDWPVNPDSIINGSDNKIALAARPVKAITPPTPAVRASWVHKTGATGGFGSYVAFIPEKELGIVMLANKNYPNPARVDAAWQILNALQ
#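 20 mM phosphate pH 7.0 + 0.01% (detergent screen) or 0.0001% Triton X-100; 5.3 nM AmpC reagent; cpd preinc 15 min RT; nitrocefin (800 uM stock) to start; A480 q20 s × 4 min; Activity was normalised to no-enzyme and no-compound control wells.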
# Vaccinia mCherry: inhibitors of vaccinia virus infection (mCherry reporter signal); Vaccinia virus mCherry reporter infection, fluorescence; 310,000 compounds, 0.63% hits; Potency, µM (highest dose often 36.5 µM), without a hit: at the highest dose activity change, negative = inhibition, hits mostly inhibitors; calls by dose curve; tested in A549 cells; note: % is set by controls: 0 for no effect and ±100 for the full control effect; nearly all actives have a fitted effect of over 35% in size
# SARS PLpro yeast: SARS-CoV PLP inhibition in yeast; AID 485353; 330,000 compounds, 0.19% hits; Potency, µM (series often up to 32.9 µM), inactives show at the top dose activity, positive = growth rescue, actives largely listed as activators; S. cerevisiae expressing SARS-CoV PLpro, growth rescue; calls by dose curve; note: 0% is about no effect; nearly all actives have a fitted effect of over 55% in size
# AmpC no deterg: inhibitors of E. coli AmpC beta-lactamase without detergent; P00811; AmpC nitrocefin hydrolysis, absorbance 480 nm, 0.0001% Triton; Potency, µM (highest dose often 57.1 µM), for the others: at the top dose activity change, negative = inhibition, usual class: inhibitors; 330,000 compounds, 0.52% hits;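 note: plate controls were no compound for no effect and no enzyme for full effect; nearly all actives have a fitted effect of over 20% in size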
#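 AmpC (5.3 nM in the dispensed reagent) in 20 mM phosphate pH 7.0 with 0.01% (detergent screen) or 0.0001% Triton X-100 was preincubated with compounds for 15 min at room temperature. Nitrocefin was then added from an 800 uM solution, and hydrolysis was followed at 480 nm.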
# AMA1 RON2 block: disrupts binding of P. falciparum AMA1 to RON2; Potency, µM (top dose mostly 58.2 µM), without a hit: top-dose activity change, negative = inhibition, most hits filed as inhibitors; AID 720542; 360,000 compounds, 0.2% hits; AlphaScreen AMA1-biotinylated RON2 peptide binding;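 note: 0% = vehicle wells and -100% = peptide control; nearly all actives have a fitted effect of over 45% in size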
#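 AMA1 (3D7) with his tag at 25 nM final met compounds first, then biotinylated RON2 peptide at 25 nM; detection used donor plus acceptor beads, 10 µg/mL apiece, read by AlphaScreen after 30 min at room temperature.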
# Numbers without * were called inactive; i = inactive; ? = inconclusive; · = not tested or not shown; [ ] = another dose, or the depositor's remark. Unless noted, calls come from the whole dose curve; as a rule, active = well fitted curve in the direction sought with a large enough effect; inconclusive = small, poorly fitted or top-dose-only effect, or another doubt; inactive = no such curve, though single readings can be large; an effect the other way counts as inactive or inconclusive. Potency is the fitted concentration of half-maximal effect.
SMILES,Vaccinia Venus,AmpC inh detg,Vaccinia mCherry,SARS PLpro yeast,AmpC no deterg,AMA1 RON2 block
NC(=S)N/N=C/c1ccc(-c2cc(Cl)c(Cl)cc2Cl)o1,-20%,0%,?,-1%,20µM*,64%
CNCc1nc(-c2ccc[nH]2)c2cc(Cl)ccc2n1,9%,·,27%,·,·,·
COc1ccc(NC(=O)CSc2nc(N)c3cc4c(nc3n2)CCCC4)c(OC)c1,-18%,1%,-21%,3%,-39%,19%
O=C(NNc1ccccc1[N+](=O)[O-])Nc1ccccc1,-7%,3%,i,-2%,-23%,7%
NC(=S)N=Nc1c(O)n(CCCl)c2ccc(Cl)cc12,?,-14%,2.2µM*,0%,-40%,40%
CCC1CN(CCNC(=O)c2cc3ccccc3oc2=O)Cc2cc(OC)ccc2O1 (stereo not drawn),-2%,·,-6%,·,·,·
Cn1c2cc(B(O)O)sc2c2cnn(Cc3c(F)cccc3Cl)c(=O)c21,·,2.5µM*,·,-2%,5µM*,·
CC(C1CC2CCC1C2)N1CC(O)=C(c2nc3ccccc3[nH]2)C1=N (stereo not drawn),5µM*,8%,7.1µM*,1%,-31%,60%
CCOc1ccc(NC(=O)CN2CC(c3ccccc3)CC2=O)cc1 (stereo not drawn),·,-15%,·,0%,2.5µM*,-1%
Cn1c(/C(C#N)=C/c2cccc(O)c2)nc2ccccc21,-12%,5%,-4%,-1%,-18%,-10%
CCCCCCN1C[C@H](n2cc(C3CC3)nn2)[C@@H](O)C[C@@H]1c1ccccc1,11µM*,·,?,·,·,15%
CN(C)CCCN(C(=O)c1cc2cc([N+](=O)[O-])ccc2s1)c1nc2cc3c(cc2s1)OCCO3,13µM*,-13%,14µM*,-2%,61%,?
COc1ccccc1N1CCN(C(=O)c2cc(C3CC3)on2)CC1,-17%,?,-26%,0%,20µM*,-10%
O=C(C[N+]1(CC(O)c2ccccc2)CCCCC1)c1ccccc1 (stereo not drawn),-8%,·,i,·,·,·
O=C(CN1CCN(c2ccccc2)CC1)Nc1ccccc1Cl,·,-1%,·,0%,-2%[2.29 µM],-1%
CCCNc1c(NS(=O)(=O)c2c(F)c(F)c(F)c(F)c2F)c(=O)oc2ccccc12,?,0%,5µM*,-5%,-30%,25%
CCn1c(SC(C)C(=O)Nc2ccc(C)cc2)nnc1-c1ccccc1 (stereo not drawn),-19%,·,-28%,·,·,·
CCN(CC)S(=O)(=O)c1cc(NC(=O)COC(=O)c2ccc(NC(=O)CC#N)cc2)ccc1C,-3%,4%,-11%,0%,7.9µM*,12%
CC(C)C(NS(C)(=O)=O)c1nnc2n1CCN(Cc1ccc3cccnc3c1)CC2 (stereo not drawn),-1%,·,-5%,·,·,·
O=C(Nc1cc2ccc(O)cc2oc1=O)c1ccccc1,-8%,-7%,-10%,·,·,·
Cc1ccc(C(=O)c2ccccc2C(=O)OCC(=O)NCCc2ccc(Cl)cc2Cl)cc1,-17%,-12%,-26%,-10%,15%,-2%
C[C@]1(O)CCC2C3CC[C@@H]4CC(=O)CC[C@]4(C)C3CC[C@@]21C (stereo partly drawn),-14%,·,-9%,-3%,20%,-2%
COc1ccc(-c2cc(CNC(=O)CCl)on2)cc1,8.9µM*,?,·,7%,-12%,3%
N/C(=N\OC(=O)c1ccc2ccccc2c1)c1ccccn1,-9%,?,-10%,?,-15%[11.4 µM],7%
COCCCn1c(C(=O)N2CCOCC2)cc2c(=O)n3cccc(C)c3nc21,-9%,·,-11%,·,·,4%
COc1ccccc1-c1nnc(SCC(=O)NC2CCCCC2)o1,?,-13%,11µM*,-4%,-25%,15%
Cc1cc(O)c(C(=O)/C=C/c2ccccc2Br)c(=O)o1,6%,-15%,i,-2%,13µM*,55%
Cc1cccc(NC(=O)CSc2nnc(-c3ccco3)c(-c3ccco3)n2)c1,-8%,8%,-14%,-1%,16µM*,?
